Values joined by “and” are separate entries in the source; they are usually repeats but may differ in a detail not shown here. Identical values can stand only once. Some structures have more than one record in an assay (separate samples or runs), and their calls can disagree. Active and inactive are the calls of the source. Unless noted, calls follow the shape of the full dose curve.
How the values were obtained:
[1] = qHTS assay to identify small molecule antagonists of the thyroid receptor (TR) signaling pathway (AID 743065; active = well fitted curve in the direction sought with a large enough effect in the repeat runs; inconclusive = weak or mixed curves; inactive = no such curve, though single readings can be large; an effect the other way counts as inactive or inconclusive; also: nearly all actives have a fitted effect of over 55% in size; also: potency is read from the fitted curve at half-maximal effect)
In short: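 Antagonism measured as loss of luciferase signal in GH3 cells stably carrying a TRE-luciferase reporter, co-treated with compound and T3 (1 nM final) for 23.5 h at 37 C. Viability was read in the same well by CellTiter-Fluor.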

[2] = test system: thyroid hormone receptor (rat, GH3 cells); assay: qHTS assay to identify small molecule agonists of the thyroid receptor (TR) signaling pathway (AID 743066)
[3] = target: Estrogen receptor (Homo sapiens) (UniProt P03372); assay: qHTS assay to identify small molecule agonists of the estrogen receptor alpha (ER-alpha) signaling pathway (AID 743075);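 also: HEK293 GripTite cells with ER-alpha and UAS-driven beta-lactamase reporter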; also: potency is read from the fitted curve at half-maximal effect
Chain of Estrogen receptor (Homo sapiens) (P03372 whole entry, looked up): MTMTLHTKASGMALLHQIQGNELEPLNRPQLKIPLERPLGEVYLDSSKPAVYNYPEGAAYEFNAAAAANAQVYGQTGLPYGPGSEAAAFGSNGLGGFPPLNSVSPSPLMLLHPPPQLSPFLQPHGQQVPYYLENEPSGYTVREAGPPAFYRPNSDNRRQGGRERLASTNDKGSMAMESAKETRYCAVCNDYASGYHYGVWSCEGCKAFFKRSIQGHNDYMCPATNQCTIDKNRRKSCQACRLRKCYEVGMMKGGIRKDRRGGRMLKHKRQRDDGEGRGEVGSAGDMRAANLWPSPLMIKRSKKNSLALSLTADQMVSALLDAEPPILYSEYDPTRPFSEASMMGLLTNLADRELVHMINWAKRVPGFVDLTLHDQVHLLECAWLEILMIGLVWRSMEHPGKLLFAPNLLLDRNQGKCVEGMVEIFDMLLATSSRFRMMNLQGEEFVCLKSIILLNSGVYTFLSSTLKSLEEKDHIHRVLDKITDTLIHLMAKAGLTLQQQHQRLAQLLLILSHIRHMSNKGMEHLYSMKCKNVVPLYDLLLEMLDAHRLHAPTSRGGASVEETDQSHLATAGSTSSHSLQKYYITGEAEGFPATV

[4] = target: Estrogen receptor (Homo sapiens) (UniProt P03372); assay: qHTS assay to identify small molecule agonists of the estrogen receptor alpha (ER-alpha) signaling pathway using the BG1 cell line (AID 743079; active = well fitted curve in the direction sought with a large enough effect in the repeat runs; inconclusive = weak or mixed curves; inactive = no such curve, though single readings can be large; an effect the other way counts as inactive or inconclusive; also: nearly all actives have a fitted effect of over 20% in size; also: potency is read from the fitted curve at half-maximal effect); details: BG1Luc4E2 cells, ERE-luciferase agonist, 22 h; activation: at 70.3 µM (top of the series)
[5] = qHTS assay to identify small molecule antagonists of the estrogen receptor alpha (ER-alpha) signaling pathway using the BG1 cell line - cell viability counter screen (AID 743081; active = well fitted curve in the direction sought with a large enough effect in the repeat runs; inconclusive = weak or mixed curves; inactive = no such curve, though single readings can be large; an effect the other way counts as inactive or inconclusive;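 also: compound given together with 17beta-estradiol as the ER stimulus; nearly all actives have a fitted effect of over 45% in size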; also: potency is read from the fitted curve at half-maximal effect)
Aromatase (Homo sapiens) = Aromatase (Homo sapiens) (UniProt P11511); assay: qHTS assay to identify aromatase inhibitors (AID 743083; active = well fitted curve in the direction sought with a large enough effect in the repeat runs; inconclusive = weak or mixed curves; inactive = no such curve, though single readings can be large; an effect the other way counts as inactive or inconclusive; also: nearly all actives have a fitted effect of over 55% in size; also: potency is read from the fitted curve at half-maximal effect)
Chain of Aromatase (Homo sapiens) (P11511 whole entry, looked up): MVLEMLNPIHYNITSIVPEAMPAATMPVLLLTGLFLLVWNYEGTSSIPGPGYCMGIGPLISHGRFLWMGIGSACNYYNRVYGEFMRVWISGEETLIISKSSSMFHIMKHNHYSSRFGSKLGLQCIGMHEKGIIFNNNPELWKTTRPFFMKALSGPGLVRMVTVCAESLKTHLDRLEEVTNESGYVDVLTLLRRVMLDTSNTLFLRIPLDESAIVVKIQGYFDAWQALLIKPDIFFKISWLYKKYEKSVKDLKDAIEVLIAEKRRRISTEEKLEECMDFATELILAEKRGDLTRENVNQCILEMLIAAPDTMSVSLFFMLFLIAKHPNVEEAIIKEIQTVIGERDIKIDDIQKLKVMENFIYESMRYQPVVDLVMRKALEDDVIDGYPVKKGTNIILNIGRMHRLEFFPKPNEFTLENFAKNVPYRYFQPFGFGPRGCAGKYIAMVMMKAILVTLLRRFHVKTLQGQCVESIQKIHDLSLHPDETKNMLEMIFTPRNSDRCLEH

[6] = target: Estrogen receptor (Homo sapiens) (UniProt P03372); assay: qHTS assay to identify small molecule antagonists of the estrogen receptor alpha (ER-alpha) signaling pathway (AID 743069; active = well fitted curve in the direction sought with a large enough effect in the signal ratio in the repeat runs, not every such curve was filed as active; inconclusive = weak or mixed curves, or effect the other way; inactive = no such curve, though single readings can be large or run the other way; the % refers to the signal ratio; also: potency is read from the fitted curve at half-maximal effect)
In short: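 Antagonist mode: compounds in DMSO were co-added with 17beta-estradiol to ER-alpha-bla HEK293 cells (2% charcoal-stripped serum) and left 18 h at 37C. Reporter inhibition was measured as FRET fluorescence after 2 h LiveBLAzer substrate at room temperature.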

[7] = qHTS assay to identify small molecule antagonists of the estrogen receptor alpha (ER-alpha) signaling pathway - cell viability counter screen (AID 743074);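 also: HEK293 cells carrying ER-alpha-UAS-bla reporter stimulated with 17beta-estradiol; nearly all actives have a fitted effect of over 45% in size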; also: potency is read from the fitted curve at half-maximal effect
[8] = qHTS assay to identify small molecule antagonists of the estrogen receptor alpha (ER-alpha) signaling pathway using the BG1 cell line (AID 743080);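 also: BG1 cells stimulated with 17beta-estradiol alongside compound; nearly all actives have a fitted effect of over 25% in size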; also: potency is read from the fitted curve at half-maximal effect
In short: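 After 5 days in phenol-red-free 10% charcoal-stripped FBS medium, BG1-Luc-4E2 cells were seeded, left 24 h at 37 C, co-treated with compounds and 17beta-estradiol for 21.5 h, then assayed for viability and luciferase.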
% is scaled to controls: 0 for no effect and ±100 for the full control effect.

OC[C@H]1O[C@@H](n2cnc3c(=S)nc[nH]c32)[C@H](O)[C@@H]1O
inactive: outcome [2] | Potency [3] | Potency [4] | Potency [5] | Potency (Aromatase (Homo sapiens))
active: Potency [1] 23.7 µM

CC(=O)Nc1cc(S(=O)(=O)O)cc2cc(S(=O)(=O)O)c(N=Nc3ccccc3)c(O)c12
inactive: Potency [1] | outcome [2] | Potency [6] | Potency [7] | Potency [3] | Potency (Aromatase (Homo sapiens))
active: Potency [5] 8.63 µM

O=c1c(O)c(-c2ccc(O)cc2)oc2cc(O)cc(O)c12
inactive: outcome [2] | Potency [7] | Potency [5]

C=CC(=O)OCC1CC2CC1C1CCC(COC(=O)C=C)C21 (configuration not stated)
active: Potency [1] 61.1 µM
inactive: outcome [2] | Potency [5] | Potency (Aromatase (Homo sapiens))

O=C1c2ccccc2C(=O)N1CCc1noc(-c2ccc(CN3CCCCCC3)s2)n1
active: Potency [8] 49.9 µM
inactive: outcome [2] | Potency [6] | Potency [3] | Potency [5]

CCOC(=O)[C@H](CCc1ccccc1)N[C@@H](C)C(=O)N(CC(=O)O)C1Cc2ccccc2C1
inactive: Potency [1] | outcome [2] | Potency [6] | Potency [3] | Potency [4] | Potency [8] | Potency [5] | Potency (Aromatase (Homo sapiens))

O=C(CCCN1CC=C(n2c(=O)[nH]c3ccccc32)CC1)c1ccc(F)cc1
inactive: outcome [2] | Potency [6] | Potency [7] | Potency [3] | Potency [4] | Potency [8] | Potency [5] | Potency (Aromatase (Homo sapiens))

CC(=O)OCCN(CCOC(C)=O)c1ccc(N=Nc2ccc([N+](=O)[O-])cc2C#N)cc1
active: Potency [1] 61.1 µM
inactive: outcome [2] | Potency [7]

CCCCC(CC)CN (configuration not stated)
inactive: outcome [2] | Potency [6] | Potency [3] | Potency [4] | Potency [8] | Potency [5]

CN1CCCN=C1COC(=O)C(O)(c1ccccc1)C1CCCCC1 (configuration not stated)
inactive: outcome [2] | Potency [6] | Potency [3] | Potency [4] | Potency [8] | Potency [5] | Potency (Aromatase (Homo sapiens))

Nc1nc2ccc([N+](=O)[O-])cc2s1
active: Potency [1] 48.6 µM
inactive: outcome [2] | Potency (Aromatase (Homo sapiens))

COc1cc(C(=O)NC2CCN(C)CC2)ccc1Nc1ncc2c(n1)N(C1CCCC1)CC(F)(F)C(=O)N2C
active: Potency [1] 0.0628 µM | Potency [6] 1.59 µM [inconclusive] | Potency [7] 40 µM | Potency [8] 0.25 µM
inactive: Potency [3]

C1COC1
inactive: Potency [1] | outcome [2] | Potency [6] | Potency [7] | Potency [3] | Potency [8] | Potency [5] | Potency (Aromatase (Homo sapiens))

COc1ccccc1N1CCN(CCCCNC(=O)c2ccc(-c3ccc(C(C)=O)cc3)cc2)CC1
inactive: outcome [2] | Potency [6] | Potency [7] | Potency [3] | Potency [4] | Potency (Aromatase (Homo sapiens))

CC(CN(C)C)C(C)(O)Cc1ccc(Cl)cc1 (configuration not stated)
inactive: Potency [1] | outcome [2] | Potency [6] | Potency [7] | Potency [3] | Potency [4] | Potency [8] | Potency (Aromatase (Homo sapiens))

O=C(O)c1cccc(-c2noc(-c3ccccc3F)n2)c1
active: Potency [1] 10.6 µM
inactive: outcome [2] | Potency [5] | Potency (Aromatase (Homo sapiens))

Oc1cccc(O)c1O
active: Potency [3] 21.3 µM [inconclusive] and 54.5 µM [inconclusive] | Potency [4] 5.96 µM
inactive: Potency [1] | outcome [2] | Potency [7] | Potency [8] | Potency [5] | Potency (Aromatase (Homo sapiens))

CN(C(=O)CN(CCO)CC(=O)N(C)C(C)(C)Cc1ccccc1)C(C)(C)Cc1ccccc1
inactive: outcome [2] | Potency [7] | Potency [5]

C=CCc1ccccc1OCC(O)CNC(C)C (configuration not stated)
inactive: outcome [2] | Potency [7] | Potency [5] | Potency (Aromatase (Homo sapiens))

CCc1ccccc1
inactive: Potency [6] | Potency [7] | Potency [3] | Potency [4] | Potency [8] | Potency [5] | Potency (Aromatase (Homo sapiens))

O=C=Nc1ccc(Cl)c(Cl)c1
inactive: Potency [1] | outcome [2] | Potency [7] | Potency [3] | Potency [4] | Potency [8] | Potency [5] | Potency (Aromatase (Homo sapiens))

CC(=O)OCC(=O)NCCCOc1cccc(CN2CCCCC2)c1
inactive: Potency [7] | Potency [5] | Potency (Aromatase (Homo sapiens))

Cc1cc(O)ccc1O
inactive: outcome [2] | Potency [7] | Potency [5]

CN1CC(=O)N2[C@H](c3ccc4c(c3)OCO4)c3[nH]c4ccccc4c3C[C@@H]2C1=O
inactive: Potency [1] | outcome [2] | Potency [6] | Potency [3] | Potency [4] | Potency [5] | Potency (Aromatase (Homo sapiens))

O=C1C(=O)c2ccccc2C(O)=C1C1CCC(c2ccc(Cl)cc2)CC1 (configuration not stated)
active: Potency [7] 2.04 µM
inactive: outcome [2] | Potency [3] | Potency [4] | Potency [5] | Potency (Aromatase (Homo sapiens))

CCCCOc1ccc(OCCCN2CCOCC2)cc1
inactive: outcome [2] | Potency [6] | Potency [7] | Potency [3] | Potency [4] | Potency [8] | Potency [5] | Potency (Aromatase (Homo sapiens))

C[C@]12CC[C@@H]3c4ccc(O)cc4CC[C@H]3[C@@H]1CC[C@@H]2OC(=O)CCC1CCCC1
inactive and 61.1 µM (active): Potency (Aromatase (Homo sapiens))
active: Potency [3] 1.2 nM [inconclusive] and 0.5 nM [inconclusive] | activation [4] 60.2% and 48.5% and 30.3%
inactive: outcome [2] | Potency [7] | Potency [8] | Potency [5]

CN1C(=O)c2ccccc2C1=O
inactive: Potency [1] | outcome [2] | Potency (Aromatase (Homo sapiens))

CC(C)COCC(CN(Cc1ccccc1)c1ccccc1)N1CCCC1 (configuration not stated)
inactive: Potency [7] | Potency [3] | Potency [4] | Potency [8] | Potency [5]
active: Potency [1] 10.6 µM

OC(CCN1CCCC1)(c1ccccc1)C1CCCCC1 (configuration not stated)
inactive: outcome [2] | Potency [7] | Potency [5] | Potency (Aromatase (Homo sapiens))

CN(C)CCN1C(=O)c2ccccc2N(C)c2ccccc21
inactive: outcome [2] | Potency [6] | Potency [7] | Potency [3] | Potency [4] | Potency [8] | Potency [5] | Potency (Aromatase (Homo sapiens))

O=C(O)CCc1nc(-c2ccccc2)c(-c2ccccc2)o1
inactive: outcome [2] | Potency [6] | Potency [7] | Potency [3] | Potency [8] | Potency [5] | Potency (Aromatase (Homo sapiens))

C/C=C(/C(=C/C)c1ccc(O)cc1)c1ccc(O)cc1
inactive: outcome [2] | Potency [7] | Potency [8] | Potency [5] | Potency (Aromatase (Homo sapiens))
active: Potency [3] 0.6 nM [inconclusive] | Potency [4] 0.0003 µM

CCOC(=O)/C=C/C(=O)OCC
inactive: Potency [6] | Potency [7] | Potency [3] | Potency [4] | Potency [8] | Potency [5] | Potency (Aromatase (Homo sapiens))

From PubChem BioAssay (Tox21)
